Here are results for 49 molecules from PubChem BioAssay (NCATS).

Molecules are shown by their SMILES. “And” between values parts separate entries of the source, which are not always exact repeats. Identical values can stand only once. Results filed as inconclusive are left out. A call without a number means that no potency is given here. The source made the active and inactive calls. The call rests on the fitted dose curve.

Assay [1] in a line: Cytotoxicity counterscreen for inhibitors of SARS-CoV-2 cell entry (AID 1645845). Further: nearly all actives have a fitted effect of over 50% in size. The procedure, abridged: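 ATP-content luminescence (ATPLite 1step, 15 min RT) read after 48 h compound exposure of Expi293F cells stably expressing human ACE2; normalized to cells-only wells and media-only wells.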
(Counterscreens check selectivity or assay interference.)

Assay [2] is described as follows: Primary qHTS to identify inhibitors of SARS-CoV-2 cell entry (AID 1645846). Further: nearly all actives have a fitted effect of over 45% in size. The following applies: activity change, negative = inhibition: at 57.1 µM (top of the series) unless noted. The procedure, abridged:
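Data are normalized to wells receiving SARS-CoV-2-S pseudoparticles and those given bald particles. Entry signal was luciferase luminescence in stable hACE2 Expi293F cells, 48 hr post-infection, after 1 hr compound pretreatment.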
For orientation: In qHTS, concentration-response curves come from the screen itself.
Potency means the concentration at half of the fitted maximal effect.

On to `C[C@]12CC[C@@H]3c4ccc(O)cc4CC[C@H]3[C@@H]1CC[C@@H]2OC(=O)CCC1CCCC1`, for which, in assay [1], the Potency result was “inactive”. Moreover, the activity change, negative = inhibition in assay [2] was -19.7%.
`CC(C)COCC(CN(Cc1ccccc1)c1ccccc1)N1CCCC1` (centres undefined): the Potency entry in assay [1] is “inactive”. In assay [2], the Potency was 14.1 µM (active).
With `O=C(O)CCc1nc(-c2ccccc2)c(-c2ccccc2)o1`, the Potency result in assay [1] is “inactive”. Moreover, the activity change, negative = inhibition in assay [2] came out at 2.68%.
Consider `O=C(O)CCC(=O)Nc1ccc(S(=O)(=O)Nc2nccs2)cc1`, for which the Potency entry in assay [1] and in assay [2] was “inactive” each time.
Take `CCC(C(=O)OCCN1CCOC(c2ccccc2)C1C)c1ccccc1` (centres undefined): the Potency result in assay [1] was “inactive”. Further, in assay [2], the activity change, negative = inhibition was -21.8%.
On to `C1CCN2C[C@@H]3C[C@@H](CN4CCCC[C@@H]34)[C@H]2C1`, for which the Potency entry in assay [1] was “inactive”. Besides, the activity change, negative = inhibition in assay [2] was -16.5%.
On the same counts, the results for `Cc1c(N(C)C)c(=O)n(-c2ccccc2)n1C` are “inactive” and -10.1%.
Consider `CCOC(=O)c1ccc(OC(=O)CCCCCN=C(N)N)cc1`, for which the Potency entry in assay [1] and in assay [2] was “inactive” in each case.
Regarding `CCN(CC)CCOc1ccc(Cc2ccccc2)cc1`, in assay [1], the Potency entry was “inactive”. The Potency in assay [2] is 25.1 µM (active).
On to `CC(=O)/C=C/C=C1/C2CCC(C2)C1(C)C` (centres undefined), for which the Potency result in assay [1] was “inactive”. Further, the activity change, negative = inhibition in assay [2] was -3.44%.
Consider `Nc1ccn(C2CO[C@H](CO)O2)c(=O)n1` (some centres undefined), for which the Potency entry in assay [1] and in assay [2] was “inactive” throughout.
As to `CCN[C@H]1C[C@H](C)S(=O)(=O)c2sc(S(N)(=O)=O)cc21`, the Potency result in assay [1] is “inactive”.
`O=C(Nc1ccc(Cl)cc1)Nc1ccc(Cl)c(C(F)(F)F)c1`: the Potency in assay [1] was 22.4 µM (active).
With `C[C@H]1C[C@H]2[C@@H]3CCC4=CC(=O)C=C[C@]4(C)[C@@]3(Cl)[C@@H](O)C[C@]2(C)[C@@]1(O)C(=O)CO`, the Potency entry in assay [1] and in assay [2] was “inactive” each time.
On to `CCOc1ccccc1C(N)=O`, for which the Potency entry in assay [1] and in assay [2] was “inactive” throughout.
With `CC1(C)[C@H](C(=O)O)N2C(=O)C[C@H]2S1(=O)=O`, the Potency entry in assay [1] and in assay [2] was “inactive” throughout.
With `c1ccc(CNCCNCc2ccccc2)cc1`, the Potency result in assay [1] is “inactive”. Further, the activity change, negative = inhibition in assay [2] is -30.1%.
Take `CCOC(=O)n1ccn(C)c1=S`: the Potency entry in assay [1] and in assay [2] was “inactive” each time.
Turning to `OCC(CO)N[C@H]1C[C@](O)(CO)[C@@H](O)[C@H](O)[C@H]1O`, the Potency entry in assay [1] and in assay [2] was “inactive” each time.
For `COc1cc(N)c(Cl)cc1C(=O)NC1CCN(Cc2ccccc2)CC1`, in assay [1], the Potency result was “inactive”.
`C[C@H]1NCc2cc(-c3ccc4c(=O)c(C(=O)O)cn(C5CC5)c4c3OC(F)F)ccc21`: the Potency entry in assay [1] is “inactive”. Moreover, the activity change, negative = inhibition in assay [2] was -12.7% [at 27.1 µM].
Take `CN1C(=O)CC(c2ccccc2)C1=O` (centres undefined): the Potency entry in assay [1] is “inactive”.
As to `COCc1c(C(C)C)nc(C(C)C)c(/C=C/[C@@H](O)C[C@@H](O)CC(=O)O)c1-c1ccc(F)cc1`, the Potency result in assay [1] is “inactive”.
On to `C[C@]1(Cn2ccnn2)[C@H](C(=O)O)N2C(=O)C[C@H]2S1(=O)=O`, for which the Potency result in assay [1] is “inactive”. Also, in assay [2], the activity change, negative = inhibition stood at 1.05%.
As to `N[C@H](Cc1c[nH]c2ccccc12)C(=O)O`, the Potency result in assay [1] and in assay [2] was “inactive” in each case.
With `CC(=O)OCC(=O)[C@@]1(O)CCC2C3CCC4=CC(=O)CC[C@]4(C)C3[C@@H](O)C[C@@]21C` (some centres undefined), the Potency entry in assay [1] and in assay [2] was “inactive” in each case.
As for `Cc1ncc(CSSCc2cnc(C)c(O)c2CO)c(CO)c1O`, the Potency entry in assay [1] is “inactive”.
Turning to `C[C@H](O)C(=O)Nc1c(I)c(C(=O)NC(CO)CO)c(I)c(C(=O)NC(CO)CO)c1I`, the Potency result in assay [1] is “inactive”. For the same molecule, in assay [2], the activity change, negative = inhibition came to 4.46%.
Consider `O=C(CCCN1CCC(O)(c2ccc(Br)cc2)CC1)c1ccc(F)cc1`, for which the Potency result in assay [1] was “inactive”.
On to `Nc1c(CC(=O)O)cccc1C(=O)c1ccc(Br)cc1`, for which the Potency result in assay [1] and in assay [2] was “inactive” throughout.
Take `Cc1ccc(C(C)OC(=O)C2(C)CCC(C(=O)O)C2(C)C)cc1` (centres undefined): the Potency entry in assay [1] is “inactive”. Moreover, in assay [2], the activity change, negative = inhibition was -10.3%.
On to `O=C(Nc1ccc([N+](=O)[O-])cc1)Nc1ccc([N+](=O)[O-])cc1`, for which the Potency entry in assay [1] is “inactive”.
Regarding `Nc1ccn([C@H]2CC[C@@H](CO)O2)c(=O)n1`, the Potency entry in assay [1] and in assay [2] was “inactive” throughout.
For `CC(=O)Oc1c(C)c(C)c2c(c1C)CC[C@@](C)(CCC[C@H](C)CCC[C@H](C)CCCC(C)C)O2`, the Potency entry in assay [1] and in assay [2] was “inactive” each time.
As to `CNC(=O)Oc1ccc2c(c1)[C@]1(C)CCN(C)[C@@H]1N2C`, the Potency result in assay [1] and in assay [2] was “inactive” throughout.
With `NS(=O)(=O)c1cc2c(cc1Cl)CN(C1CCCCC1)C2=O`, the Potency result in assay [1] and in assay [2] was “inactive” throughout.
Consider `COc1cccc(CCc2ccccc2OCC(CN(C)C)OC(=O)CCC(=O)O)c1` (centres undefined), for which the Potency entry in assay [1] is “inactive”.
On to `COc1ccnc2c1CCCCC2S(=O)c1nc2ccccc2[nH]1` (centres undefined), for which the Potency result in assay [1] was “inactive”. Also, the activity change, negative = inhibition in assay [2] was -18.8%.
Regarding `NS(=O)(=O)c1cc2c(cc1Cl)NC(CSCc1ccccc1)=NS2(=O)=O`, the Potency entry in assay [1] was “inactive”. The activity change, negative = inhibition in assay [2] is -3.7%.
On to `CCc1cccc2c3c([nH]c12)C(CC)(CC(=O)O)OCC3` (centres undefined), for which the Potency result in assay [1] and in assay [2] was “inactive” in each case.
For `CNC1CCCN(c2c(F)cc3c(=O)c(C(=O)O)cn(C4CC4)c3c2OC)C1` (centres undefined), the Potency entry in assay [1] was “inactive”. Also, the activity change, negative = inhibition in assay [2] was -27.9% and -16.1%.
Consider `CN1CCN(C2=Nc3ccccc3Sc3ccc(Cl)cc32)CC1`, for which the Potency entry in assay [1] is “inactive”. Further, the activity change, negative = inhibition in assay [2] is -10.6%.
Consider `Cc1cccc(N(C)C(=S)Oc2ccc3c(c2)C2CCC3C2)c1` (centres undefined), for which the Potency result in assay [1] and in assay [2] was “inactive” in each case.
In the case of `N#Cc1cc(NC(=O)C(=O)O)c(Cl)c(NC(=O)C(=O)O)c1`, in assay [1], the Potency result was “inactive”. Moreover, in assay [2], the activity change, negative = inhibition was 1.2%.
For the molecule `CCN(CC)C(=O)C1CN2CCc3cc(OC)c(OC)cc3C2CC1OC(C)=O` (centres undefined), the Potency result in assay [1] and in assay [2] was “inactive” throughout.
As to `CCN(CC)C(=O)N1CCN(C)CC1`, in assay [1], the Potency entry was “inactive”. Further, in assay [2], the activity change, negative = inhibition was -24.4%.
Regarding `C=CCc1ccccc1OCC(O)CNC(C)C` (centres undefined), the Potency entry in assay [1] was “inactive”. Also, in assay [2], the activity change, negative = inhibition is -22.8%.
As for `CC(C)(C)NCC(O)COc1cccc2c1CCC(=O)N2` (centres undefined), the Potency result in assay [1] and in assay [2] was “inactive” throughout.
On to `Cc1c(-c2ccccc2)oc2c(C(=O)OCCN3CCCCC3)cccc2c1=O`, for which, in assay [1], the Potency entry is “inactive”. In addition, the activity change, negative = inhibition in assay [2] is -5.61%.
